Measured values from PubChem BioAssay (NCATS).
Results filed as inconclusive are left out. A call without a number means that no potency is given here. Activity calls are given as the source filed them. Calls come from the whole dose curve; as a rule, active = well fitted curve in the direction sought with a large enough effect; inconclusive = small, poorly fitted or top-dose-only effect, or another doubt; inactive = no such curve, though single readings can be large; an effect the other way counts as inactive or inconclusive.

molecular target: Parathyroid hormone/parathyroid hormone-related peptide receptor (Homo sapiens) (UniProt Q03431); experiment: qHTS for PTHR1 Agonists: Optimization Screen against the NCGC LOPAC library (AID 1347079); settings: HEK293 GP2 PTHR1 GloSensor cAMP luminescence, 1 h; series mostly up to 57.1 µM; activation: at the top concentration;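 note: GloSensor cAMP luminescence in HEK-293 GP2 cells expressing human PTHR1 with IBMX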
Sequence (Q03431 whole entry, looked up): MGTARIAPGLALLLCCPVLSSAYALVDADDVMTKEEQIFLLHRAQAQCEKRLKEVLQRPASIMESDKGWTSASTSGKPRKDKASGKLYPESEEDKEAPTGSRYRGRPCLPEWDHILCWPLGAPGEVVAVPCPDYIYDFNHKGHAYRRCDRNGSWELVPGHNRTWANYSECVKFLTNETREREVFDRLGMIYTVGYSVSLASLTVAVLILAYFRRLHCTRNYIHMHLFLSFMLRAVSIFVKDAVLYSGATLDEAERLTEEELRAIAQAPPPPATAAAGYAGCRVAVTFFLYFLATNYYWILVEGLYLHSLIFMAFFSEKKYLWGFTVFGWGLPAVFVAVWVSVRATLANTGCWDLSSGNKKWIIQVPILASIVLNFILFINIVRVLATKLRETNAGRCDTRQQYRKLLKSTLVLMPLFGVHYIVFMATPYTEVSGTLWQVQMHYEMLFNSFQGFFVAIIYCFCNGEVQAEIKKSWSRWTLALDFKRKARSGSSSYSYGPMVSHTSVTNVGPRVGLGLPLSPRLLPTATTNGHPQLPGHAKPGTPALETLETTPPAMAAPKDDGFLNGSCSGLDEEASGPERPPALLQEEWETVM
In short: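 Agonist readout: GloSensor cAMP luminescence, read after 15 min at room temperature. HEK-293-derived GP2 line carries PTHR1; compounds tested as a titration for 1 hr at 37C in presence of IBMX. M-PTH (1-15) served as control.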

Structure (SMILES)	activation	outcome
NC(=O)c1cnccn1	2.7% (inactive)	
CCn1cc(C(=O)O)c(=O)c2cc(F)c(N3CCNC(C)C3)c(F)c21 (stereo unspecified)	-17.8% (inactive)	
NS(=O)(=O)c1cc2c(cc1Cl)NC=NS2(=O)=O	4.88% (inactive)	
O=C(O)COCCN1CCN(C(c2ccccc2)c2ccc(Cl)cc2)CC1 (stereo unspecified)	-5.06% (inactive)	
CCOC(=O)C1=C[C@]2(CC)CCCN3CCc4c(n1c1ccccc41)[C@@H]32	25.3% (inactive)	
CCC(C)N(C)C(=O)c1cc2ccccc2c(-c2ccccc2Cl)n1 (stereo unspecified)	-27% (inactive)	
OC(CCN1CCCCC1)(c1ccccc1)C1CC2C=CC1C2 (stereo unspecified)	-37.8% (inactive)	
OC(CN1CCC(Cc2ccc(F)cc2)CC1)c1ccc(Cl)cc1 (stereo unspecified)	-22.4% (inactive)	
Cc1ccccc1C(OCCN(C)C)c1ccccc1 (stereo unspecified)	33.5% (inactive)	
O=NN(CCCl)C(=O)NCCCl	-2.18% (inactive)	
Cc1[nH]c(=O)c(C#N)cc1-c1ccc2nccn2c1	34.8% (inactive)	
CC(C)NCC(O)COc1ccc(COCCOC(C)C)cc1 (stereo unspecified)	8.81% (inactive)	
Nc1ccc(S(=O)(=O)Nc2ccnn2-c2ccccc2)cc1	-12.5% (inactive)	
CC(C)(Sc1ccc(CCN(CCCCC2CCCCC2)C(=O)NC2CCCCC2)cc1)C(=O)O	-25.5% (inactive)	
Nc1nc2c(ncn2COCCO)c(=O)[nH]1	-36.9% (inactive)	
CC(=O)Oc1ccccc1C(=O)O	-9.38% (inactive)	
c1ccc([C@H]2CN3CCSC3=N2)cc1	-6.06% (inactive)	
O=C1CCC(N2C(=O)c3ccccc3C2=O)C(=O)N1 (stereo unspecified)	-33.8% (inactive)	

Structure (SMILES)	activation	outcome
Nc1nc2ccc(OC(F)(F)F)cc2s1	-36.5% (inactive)	
CC(C[N+](C)(C)C)OC(N)=O (stereo unspecified)	-49.7% (inactive)	
CCOC(=O)N1CCC(=C2c3ccc(Cl)cc3CCc3cccnc32)CC1	29.7% (inactive)	
Cc1cnc(NC(=O)C2=C(O)c3ccccc3S(=O)(=O)N2C)s1	-19% (inactive)	
Oc1ccc(C2CNCCc3c2cc(O)c(O)c3Cl)cc1 (stereo unspecified)	29.2% (inactive)	
C1COC(NC(C2CC2)C2CC2)=N1	0% (inactive)	
Clc1cccc(Cl)c1NC1=NCCN1	-28.7% (inactive)	
CC(C)C[C@H](NC(=O)[C@@H](O)[C@H](N)Cc1ccccc1)C(=O)O	-22.2% (inactive)	
O=C1CCc2cc(OCCCCc3nnnn3C3CCCCC3)ccc2N1	-37.9% (inactive)	
N[C@@H]1CONC1=O	-3.27% (inactive)	
O=c1n(CCCN2CCN(c3cccc(Cl)c3)CC2)nc2ccccn12	2.44% (inactive)	
O=c1[nH]cnc2[nH]ncc12	-37.2% (inactive)	
CNC[C@H](O)c1cccc(O)c1	12.4% (inactive)	
NCCCC(N)(C(=O)O)C(F)F (stereo unspecified)	1.22% (inactive)	
CCCC(CCC)C(=O)O	37.6% (inactive)	
Cc1cn[nH]c1	30.5% (inactive)	
CC(C)(C)NCC(O)c1ccc(O)c(CO)c1 (stereo unspecified)		inactive

tested on: not listed separately; experiment: qHTS of pediatric cancer cell lines to identify multiple opportunities for drug repurposing: Primary screen for TC32 cells (AID 1347089); settings: TC32 Ewing sarcoma viability, CellTiter-Glo luminescence, 48 h; series mostly up to 45.8 µM; activity change, negative = cytotoxic: at the top concentration; note: nearly all actives have a fitted effect of over 60% in size
In short: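 Measured quantity: luminescence from CellTiter-Glo, reflecting metabolically active TC32 cells following 48 h of compound. Curves came straight from multi-point titrations, with 8 or 11 points in primary and 11 in confirmatory screening.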

Structure (SMILES)	Potency	activity change, negative = cytotoxic
NC(=O)c1cnccn1	inactive	
NS(=O)(=O)c1cc2c(cc1Cl)NC=NS2(=O)=O	inactive	
O=C(O)COCCN1CCN(C(c2ccccc2)c2ccc(Cl)cc2)CC1 (stereo unspecified)	inactive	
CCOC(=O)C1=C[C@]2(CC)CCCN3CCc4c(n1c1ccccc41)[C@@H]32	inactive	
CCC(C)N(C)C(=O)c1cc2ccccc2c(-c2ccccc2Cl)n1 (stereo unspecified)		8.26% (inactive)
OC(CCN1CCCCC1)(c1ccccc1)C1CC2C=CC1C2 (stereo unspecified)	inactive	
OC(CN1CCC(Cc2ccc(F)cc2)CC1)c1ccc(Cl)cc1 (stereo unspecified)	inactive	
Cc1ccccc1C(OCCN(C)C)c1ccccc1 (stereo unspecified)	inactive	
CC(C)NCC(O)COc1ccc(COCCOC(C)C)cc1 (stereo unspecified)	inactive	
Nc1ccc(S(=O)(=O)Nc2ccnn2-c2ccccc2)cc1	inactive	
CC(C)(Sc1ccc(CCN(CCCCC2CCCCC2)C(=O)NC2CCCCC2)cc1)C(=O)O		6.52% (inactive)
Nc1nc2c(ncn2COCCO)c(=O)[nH]1	inactive	
CC(=O)Oc1ccccc1C(=O)O	inactive	
O=C1CCC(N2C(=O)c3ccccc3C2=O)C(=O)N1 (stereo unspecified)	inactive	
Nc1nc2ccc(OC(F)(F)F)cc2s1	inactive	
Cc1cnc(NC(=O)C2=C(O)c3ccccc3S(=O)(=O)N2C)s1	inactive	
Oc1ccc(C2CNCCc3c2cc(O)c(O)c3Cl)cc1 (stereo unspecified)	inactive	
Clc1cccc(Cl)c1NC1=NCCN1	inactive	
CC(C)C[C@H](NC(=O)[C@@H](O)[C@H](N)Cc1ccccc1)C(=O)O		-8.16% (inactive)
O=C1CCc2cc(OCCCCc3nnnn3C3CCCCC3)ccc2N1	inactive	
N[C@@H]1CONC1=O		10.4% (inactive)
O=c1n(CCCN2CCN(c3cccc(Cl)c3)CC2)nc2ccccn12	inactive	
O=c1[nH]cnc2[nH]ncc12	inactive	
CNC[C@H](O)c1cccc(O)c1	inactive	
CCCC(CCC)C(=O)O	inactive	

tested on: not listed separately; experiment: qHTS of pediatric cancer cell lines to identify multiple opportunities for drug repurposing: Primary screen for DAOY cells (AID 1347090); settings: DAOY medulloblastoma viability, CellTiter-Glo luminescence, 48 h; series mostly up to 46 µM; activity change, negative = cytotoxic: at the top concentration; note: nearly all actives have a fitted effect of over 55% in size
In short: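 Viability measured as metabolically active cells via CellTiter-Glo luminescence following 48 hours of compound exposure, 11-point dilutions in confirmatory testing. 500-1,000 cells/well plated 5 hours before dosing; controls were DMSO and 2.3 µM bortezomib.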

Structure (SMILES)	Potency	activity change, negative = cytotoxic
NC(=O)c1cnccn1	inactive	
CCn1cc(C(=O)O)c(=O)c2cc(F)c(N3CCNC(C)C3)c(F)c21 (stereo unspecified)	inactive	
NS(=O)(=O)c1cc2c(cc1Cl)NC=NS2(=O)=O	inactive	
O=C(O)COCCN1CCN(C(c2ccccc2)c2ccc(Cl)cc2)CC1 (stereo unspecified)	inactive	
CCOC(=O)C1=C[C@]2(CC)CCCN3CCc4c(n1c1ccccc41)[C@@H]32	inactive	
CCC(C)N(C)C(=O)c1cc2ccccc2c(-c2ccccc2Cl)n1 (stereo unspecified)		-8.64% (inactive)
OC(CCN1CCCCC1)(c1ccccc1)C1CC2C=CC1C2 (stereo unspecified)	inactive	
OC(CN1CCC(Cc2ccc(F)cc2)CC1)c1ccc(Cl)cc1 (stereo unspecified)	inactive	
Cc1ccccc1C(OCCN(C)C)c1ccccc1 (stereo unspecified)	inactive	
O=NN(CCCl)C(=O)NCCCl	inactive	
Cc1[nH]c(=O)c(C#N)cc1-c1ccc2nccn2c1		8.16% (inactive)
CC(C)NCC(O)COc1ccc(COCCOC(C)C)cc1 (stereo unspecified)	inactive	
Nc1ccc(S(=O)(=O)Nc2ccnn2-c2ccccc2)cc1	inactive	
Nc1nc2c(ncn2COCCO)c(=O)[nH]1	inactive	
c1ccc([C@H]2CN3CCSC3=N2)cc1	inactive	
O=C1CCC(N2C(=O)c3ccccc3C2=O)C(=O)N1 (stereo unspecified)	inactive	

Structure (SMILES)	Potency	activity change, negative = cytotoxic
Nc1nc2ccc(OC(F)(F)F)cc2s1	inactive	
CC(C[N+](C)(C)C)OC(N)=O (stereo unspecified)	inactive	
Cc1cnc(NC(=O)C2=C(O)c3ccccc3S(=O)(=O)N2C)s1	inactive	
Oc1ccc(C2CNCCc3c2cc(O)c(O)c3Cl)cc1 (stereo unspecified)	inactive	
C1COC(NC(C2CC2)C2CC2)=N1	inactive	
Clc1cccc(Cl)c1NC1=NCCN1	inactive	
O=C1CCc2cc(OCCCCc3nnnn3C3CCCCC3)ccc2N1	inactive	
N[C@@H]1CONC1=O	inactive	
O=c1n(CCCN2CCN(c3cccc(Cl)c3)CC2)nc2ccccn12	inactive	
O=c1[nH]cnc2[nH]ncc12	inactive	
CNC[C@H](O)c1cccc(O)c1	inactive	
NCCCC(N)(C(=O)O)C(F)F (stereo unspecified)		-8.37% (inactive)
CCCC(CCC)C(=O)O		0.263% (inactive)
Cc1cn[nH]c1		7.98% (inactive)
CC(C)(C)NCC(O)c1ccc(O)c(CO)c1 (stereo unspecified)	inactive	
